# Source: PubChem BioAssay
# AF4-AF9 inh – inhibitors of AF4 peptide binding to AF9, primary screen, biochemical, AlphaScreen, biotin-AF4 peptide, FLAG-AF9, single point. Protein AF-9 (Homo sapiens), P42568. inhibition, % at 10 µM. hit rate 0.47% among 350,000;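 active means every replicate reaching a set inhibition limit, whatever the replicate mean, cut at about 25% in these data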;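 further: 0% = plate neutral control median and 100% = total signal loss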
# FGF22 binding – binders of human FGF22 protein, primary screen, FGF22 synaptogenesis inhibitor project, biophysical, thermal shift, single point; AID 651658, 2012; hit rate 1.5% among 340,000; activity (Tm shift, normalised), % at 9.99 µM; recombinant FGF22 thermal shift, SYPRO orange fluorescence; percent of sucrose octasulfate shift, DMSO zero; Fibroblast growth factor 22 (Homo sapiens), Q9HCT0;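 active means mean Tm shift, scaled 0 neutral to 100 positive control, at about 1.3% or above, every replicate too, limit read from the data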
# Target sequence (Q9HCT0 whole entry, looked up): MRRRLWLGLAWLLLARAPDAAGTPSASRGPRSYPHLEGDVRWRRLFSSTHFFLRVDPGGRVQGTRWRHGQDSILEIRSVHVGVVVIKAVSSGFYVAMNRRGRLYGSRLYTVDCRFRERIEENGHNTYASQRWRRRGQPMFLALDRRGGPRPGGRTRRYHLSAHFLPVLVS
# MITF TRPM1 HTS – activators of MITF-driven TRPM1 promoter reporter, primary screen, cell-based, SK-MEL-5, luciferase, single point; activation, % at 12.5 µM; hit rate 0.75% among 300,000; AID 588334, 2011; SK-MEL-5 TRPM1-promoter luciferase, 24 h; % of positive control, neutral wells = 0;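 active means mean activation of at least 80% with every replicate also reaching 80%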;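 further: 0% = neutral control wells and 100% = parthenolide positive control wells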
# SMARCA2 act – SMARCA2 (BRM) function activators, primary screen, cell-based, luminescence, high throughput; MG213 cells, MMTV-luciferase reporter, dexamethasone, overnight; activation, % at 9.1 µM; hit rate 1% among 370,000; in the data active means activation above about 7.8%;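 further: 0% = vehicle wells and 100% = reference activator wells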
# esBAF inh – Bmi1 luciferase reporter increase in mESCs, primary screen, esBAF inhibitor project, mouse ES cells, Bmi1 luciferase knock-in, single point; reporter increase, % at 12.5 µM; hit rate 2% among 350,000; 24 h; 100% = twice the neutral-well signal; in the data active means activation above about 40%;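 further: 0% = median of the plate's neutral control wells and 100% = double that signal; a rise in the Bmi1 reporter signal indicates esBAF inhibition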
# Wnt bcat act – Wnt/beta-catenin pathway activators, primary screen, cell-based, plate reader, single point. activation, % at 9.35 µM. Wnt/beta-catenin reporter cell assay, activator. hit rate 1.2% among 300,000. AID 743398, 2014; in the data active means activation above about 30%, passing the limit was not always enough;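 further: 0% = neutral control wells and 100% = positive control wells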
# SMARCA2 conf – SMARCA2 (BRM) function activators, confirmation, cell-based, luminescence, triplicate; shares compounds with SMARCA2 act; MG213 cells, MMTV-luciferase with dexamethasone, overnight; MG213 cells expressing E1A, Rb sequestered; DMSO wells 0%, reference activator 100%; activation, % at 9.1 µM; hit rate 30% among 3,500;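 active means activation above its plate's cutoff, the mean activation of tested wells plus 3 SD, cut at about 7.9% in these data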
# GAL4-VP16 Luc – GAL4-VP16 luciferase reporter activation, counter-screen for SMARCA2 (BRM) activator project, cell-based, pG5luc, luminescence, high throughput | shares compounds with SMARCA2 act | HEK293 GAL4-VP16 pG5luc reporter; scaled: DMSO wells 0%, SAHA wells 100% | activation, % at 9.1 µM | hit rate 41% among 3,500 | AID 686939, 2013;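 active means activation above the solvent-only control well mean plus 3 SD, averaged across control plates, cut at about 5.2% in these data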
# The depositor's hits bear a star; u = inconclusive; x = no result given. An excerpt weighted towards active compounds, which were near 4.3% of everything screened.
SMILES,AF4-AF9 inh,FGF22 binding,MITF TRPM1 HTS,SMARCA2 act,esBAF inh,Wnt bcat act,SMARCA2 conf,GAL4-VP16 Luc
Cc1ccc(S(=O)(=O)N(C)C[C@@H]2Oc3ccc(NS(=O)(=O)c4ccc(F)cc4)cc3CC(=O)N([C@@H](C)CO)C[C@@H]2C)cc1,-1.5,-0.3,x,x,5.1,x,x,x
CS(=O)(=O)c1ccccc1-c1csc(N2CCC(C(N)=O)CC2)n1,-1.3,-0.3,x,3.8,x,-2.0,x,x
NNC(=O)c1nnsc1-c1csnn1,-1.8,0.3,0.9,9.1*,x,-2.3,-1.4,0.0
CCOc1ccc(NC(=O)c2ccccn2)cc1,7.7,0.1,-61.4,-3.8,x,-2.2,x,x
COCC(=O)N1C[C@H](C)[C@H](OC)CN(C)C(=O)c2ccc(NC(=O)c3ccc(OC)cc3)cc2OC[C@H]1C,-0.2,-0.2,x,x,-5.6,x,x,x
Cc1cc(C(=O)c2cccs2)c(N)s1,8.0,0.1,-0.9,8.9*,1.1,-0.1,-1.4,2.4
O=C(NCc1ccc2c(c1)OCO2)c1ccc(Br)cc1,-1.8,0.1,x,-0.3,1.5,2.0,x,x
COc1cc(C#Cc2c(-c3cncn3C)n(C)c3ccc(-c4ccc(CN5CCOCC5)cc4)cc23)cc(OC)c1,8.5,0.1,28.0,1.0,21.5,4.8,x,x
O=C(C[C@H]1CC[C@H]2[C@@H](COC[C@@H](O)CN2CCc2ccccc2)O1)NCc1ccc(Oc2ccccc2)cc1,0.9,-0.1,x,x,5.6,x,x,x
CCN(CC)CCC(=O)Nc1cccc2c1C(=O)c1ccccc1C2=O,11.4,0.2,x,33.3*,-3.2,2.6,94.5*,4.0
O=C(Nc1ccccc1F)N[C@@H]1CC[C@H](CC(=O)N2CCCCC2)O[C@@H]1CO,-1.5,1.1,x,x,-6.4,x,x,x
C/C=C/c1ccc([C@H]2[C@@H](CNC(=O)c3ccncc3)N(C(=O)CC)[C@H]2CO)cc1,2.7,0.3,x,x,1.5,x,x,x
N#C/C(=N/Nc1ccccc1F)C(=N)N1CCOCC1,x,x,7.2,9.4*,9.0,12.9,10.8*,2.6
COc1ccc(CC(=O)O/N=C(\N)c2ccccn2)cc1,2.3,0.0,38.9,8.0*,x,6.4,-0.6,6.4*
S=c1[nH]nc(-c2ccc(Cl)cc2Cl)n1-c1ccccc1,-4.8,-0.2,8.4,16.5*,u,12.1,5.6,6.4*
Cc1cc(NC(=O)c2ccco2)sc1C,1.3,0.2,103.6*,9.1*,29.4,62.4*,12.1*,11.3*
COC(=O)N(C)C[C@H]1OCc2cnnn2CCCC(=O)N([C@@H](C)CO)C[C@@H]1C,-3.1,0.1,x,8.6*,-0.5,-1.8,-3.3,0.3
O=S1(=O)C[C@H](N2CCN(CCO)CC2)[C@@H](COCc2ccccc2)N1,1.0,-0.3,x,8.1*,-1.5,-1.5,-3.5,2.7
C[C@@H]1CN([C@H](C)CO)S(=O)(=O)c2ccc(C#CC3CC3)cc2O[C@H]1CN(C)Cc1ccccc1,4.9,-0.5,x,x,-7.1,x,x,x
COc1cc(NC(=O)CSc2cc(C)c3cc(C)cc(C)c3n2)c(C(=O)O)cc1OC,-0.9,0.1,0.9,8.4*,-3.0,-0.6,2.4,-1.0
Cc1ccc2nc(SCCCCOc3ccccc3)[nH]c2c1,x,x,3.8,x,1.5,x,x,x
Cc1nc(-c2ccc(NC(=O)C3CC3)cc2)cs1,2.1,-0.2,u,8.2*,49.3*,13.8,9.7*,8.9*
CCCC(=O)Nc1ccc2c(c1)C(=O)N(C)[C@@H]1CC[C@@H](CC(=O)NCC(F)(F)F)O[C@@H]1CO2,x,0.0,x,x,1.5,x,x,x
